Data taken from PubChem BioAssay (NCI).
About 83,000 compounds went through this panel and 20% of them were active in at least one assay; those are over-represented in the sample as a whole.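 Plates (96-well) were seeded with cells, treated with compound at one concentration, and incubated for 48 hours before percent growth was determined.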 Active and inactive are the calls of the source. Rule for the calls: active = growth percent below 10; inactive = the rest.

What was measured:
Test in all cases: NCI-60 one-dose screen, 48 h (100 = growth as untreated, 0 = no growth, -100 = all killed)
NCI-H226 lung = conditions: 10 µM
NCI-H322M lung = conditions: 10 µM
HOP-62 NSCLC = conditions: 10 µM
A549/ATCC NSCLC = conditions: 10 µM
786-0 renal = conditions: 10 µM
COLO 205 colon = conditions: 10 µM
DU-145 prostate = conditions: 10 µM
SF-268 CNS = conditions: 10 µM
SF-295 CNS = conditions: 10 µM
SF-539 CNS = conditions: 10 µM
HCT-15 colon = conditions: 10 µM
SNB-75 CNS = conditions: 10 µM
SNB-19 CNS = conditions: 10 µM
U251 CNS = conditions: 10 µM
PC-3 prostate = conditions: 10 µM
EKVX NSCLC = conditions: 10 µM
UO-31 renal = conditions: 10 µM
ACHN renal = conditions: 10 µM
HL-60(TB) leukemia = conditions: 10 µM unless noted
CCRF-CEM leukemia = conditions: 10 µM

Measured: growth

N#Cc1c(-n2c(Br)c(Br)c3cc(Br)ccc32)[nH]c2c(Br)cc(Br)cc12
inactive: A549/ATCC NSCLC 10.3% | DU-145 prostate 17% | SNB-19 CNS 15% | CCRF-CEM leukemia 13.2%
active: NCI-H226 lung -20.5% | NCI-H322M lung 0.977% | HOP-62 NSCLC -50.9% | 786-0 renal -19.1% | COLO 205 colon -89.6% | SF-268 CNS 9.61% | SF-295 CNS -67% | SF-539 CNS 6.25% | HCT-15 colon -27% | SNB-75 CNS -9.71% | U251 CNS 2.86% | PC-3 prostate -8.16% | EKVX NSCLC 3.62% | UO-31 renal 1.66% | ACHN renal 1.41% | HL-60(TB) leukemia 1.07%

CC1=C2C(=C[C@@](C)(C=O)[C@@H]2O)C(=O)[C@](C)(O)C12CC2
inactive: NCI-H226 lung 46.1% | NCI-H322M lung 26.5% | SF-268 CNS 12.2% | SNB-19 CNS 20.7% | EKVX NSCLC 15% | CCRF-CEM leukemia 22.6%
active: HOP-62 NSCLC 8.06% | A549/ATCC NSCLC 8.13% | 786-0 renal 5.21% | COLO 205 colon -28.2% | DU-145 prostate 9.15% | SF-295 CNS 3.31% | SF-539 CNS -10.7% | HCT-15 colon 6.02% | SNB-75 CNS -3.53% | U251 CNS 4.74% | PC-3 prostate 6.53% | UO-31 renal -13.3% | ACHN renal -18.5% | HL-60(TB) leukemia -12%

CN(CCF)/N=N/c1nc[nH]c1C(N)=O
inactive: NCI-H226 lung 47.6% | NCI-H322M lung 60% | HOP-62 NSCLC 26.5% | A549/ATCC NSCLC 98.8% | 786-0 renal 41.8% | COLO 205 colon 39.1% | DU-145 prostate 24.6% | SF-268 CNS 36.8% | SF-295 CNS 19.9% | SF-539 CNS 38.5% | HCT-15 colon 57.6% | SNB-75 CNS 31.4% | SNB-19 CNS 98.8% | U251 CNS 90.9% | PC-3 prostate 55.1% | EKVX NSCLC 75.9% | UO-31 renal 21.1% | ACHN renal 36.6% | HL-60(TB) leukemia 21.6% | CCRF-CEM leukemia 20.8%
